Assay outcomes as filed in PubChem.
Only some compounds are listed: those with a hit (about 12% of all), similar ones and a draw of the others.
Shiga inhibitor – inhibitors of Shiga toxin in Vero cells; Vero cells, Shiga toxin protein synthesis inhibition reporter; inhibition, % at 38.7 µM; 9.2% of 290,000 active; AID 2315; in the data active = inhibition mostly above about 28%, no sharp cut-off; inactive = mostly below about 43%
FMDV antiviral – blocks foot and mouth disease virus; FMDV antiviral cell-based qHTS; Potency, µM (doses to about 57.9 µM), usual class: inhibitors; 1.2% of 410,000 active; calls by dose curve; tested in HEK293T cells; also: read-out not given here; nearly all actives have a fitted effect of over 45% in size
Cycloheximide cs – counter-screen for Shiga toxin inhibitors: cycloheximide protein synthesis inhibition; cell reporter, cycloheximide protein synthesis inhibition counterscreen; max response, %; 12% of 300,000 active; AID 2314; in the data active = max response mostly above about 13%, no sharp cut-off; inactive = mostly below about 14%; also: read at 38.3 µM for the half of the compounds with a filed dose
Sm TGR inh – S. mansoni TGR enzyme inhibition; AID 485364; purified TGR, DTNB reduction, TNB absorbance 405 nm; 3% of 360,000 active; Potency, µM (titrated, usually from 114 µM), hits mostly inhibitors; active = well fitted inhibition curve with a large enough effect; inconclusive = small, poorly fitted or top-dose-only effect; inactive = no such curve, though single readings can be large or run the other way; also: nearly all actives have a fitted effect of over 60% in size
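Kinetic colorimetric format: TGR-catalysed, NADPH-driven DTNB reduction monitored via TNB absorbance. Enzyme dispensed at 20 nM; compound exposure 15 min at room temperature before reaction start.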
Hits are given with their value; [ ] = dose if it differs, or a comment.

CC1CC1C(=O)OCC(=O)NC(=O)NC12CC3CC(CC(C3)C1)C2 (stereo not given) was read as Shiga inhibitor 86.4, FMDV antiviral inactive, Cycloheximide cs 42.7 and Sm TGR inh inactive.
COc1ccccc1Nc1c2c(nc3ccc(NC(=O)c4ccc(N(C)C)cc4)cc13)CCCC2 was read as FMDV antiviral inactive and Sm TGR inh inactive.
Screening Cc1ccc(CNS(=O)(=O)c2ccc(C(F)(F)F)cc2)n1C returned Shiga inhibitor inactive, FMDV antiviral inactive, Cycloheximide cs inactive and Sm TGR inh 16µM.
Screening CCOc1ccccc1NC(=O)COc1cccc2c(=O)n(CCOC)ccc12 returned FMDV antiviral inconclusive and Sm TGR inh inactive.
`CCN(CC)c1ccc(/C=C2\CCC(/C=N/NC(=O)c3ccc(=O)n(C)c3)=C2N2CCOCC2)cc1` gave Shiga inhibitor inactive, FMDV antiviral inactive, Cycloheximide cs inactive and Sm TGR inh inactive.
`CCc1nnc(NC(=O)Nc2ccc(OC)cc2)s1` gave Shiga inhibitor inactive, FMDV antiviral inactive, Cycloheximide cs 24.0 and Sm TGR inh inactive.
CC1=C(C(=O)Nc2ccccc2C)C(c2ccccn2)n2ncnc2N1 (stereo not given) was read as FMDV antiviral inactive and Sm TGR inh inactive.
`Cc1cc(N/N=C/c2ccc(O)cc2O)nc(-c2ccccc2O)n1` gave Shiga inhibitor active, FMDV antiviral inactive, Cycloheximide cs 59 and Sm TGR inh inactive.
`CCn1ccc2cc(S(=O)(=O)N3CCC(C(=O)NCc4cccc(C)c4)CC3)ccc21` gave FMDV antiviral inactive and Sm TGR inh inactive.
`CC(C)OCCOc1ccc2oc(-c3ccco3)cc(=O)c2c1` gave Shiga inhibitor inactive, FMDV antiviral inactive, Cycloheximide cs 19.5 and Sm TGR inh inactive.
For O=C(O)/C=C/C(=O)N(Cc1ccc2c(c1)OCO2)C1CC(=O)N(CCc2ccccc2)C1=O (stereo not given) the results were Shiga inhibitor inactive, FMDV antiviral inactive, Cycloheximide cs inactive and Sm TGR inh inactive.
Screening CCN(C(=O)c1c(C)oc2ncnc(N3CCCCC3)c12)c1cc(C)ccc1C returned FMDV antiviral inactive and Sm TGR inh inactive.
Screening Cc1ccc(NC(=O)/C=C2\NC(=O)CS2)cc1 returned Shiga inhibitor 62, FMDV antiviral inactive, Cycloheximide cs 45 and Sm TGR inh inactive.
`Cc1cccc(S(=O)Cc2ccc(C(=O)NC3CCCCCC3)o2)c1` (stereo not given) gave FMDV antiviral inactive and Sm TGR inh inactive.
Screening COC(=O)c1cccc(Nc2c(-c3ccc(O)cc3)nc3nc[nH]n23)c1 returned FMDV antiviral inactive and Sm TGR inh inconclusive.
`O=[N+]([O-])c1ccccc1N/N=C\c1ccccc1F` gave Shiga inhibitor 51, FMDV antiviral inactive, Cycloheximide cs 48 and Sm TGR inh inactive.
Cc1ccccc1NC(=O)NCCc1ccc(Cl)cc1 was read as Shiga inhibitor inactive, FMDV antiviral inactive and Cycloheximide cs inactive.
`C=CS(=O)(=O)c1ccc(Oc2ccc(S(=O)(=O)C=C)cc2)cc1` gave Shiga inhibitor inactive, FMDV antiviral 3.98µM, Cycloheximide cs inactive and Sm TGR inh 2.51µM.
Screening O=C(O)c1cccc(NC2=Nc3cccc4cccc2c34)c1 returned Shiga inhibitor 38, FMDV antiviral inactive, Cycloheximide cs 6.7 and Sm TGR inh inactive.
For Cc1ccc(Cl)cc1N1CCN(C(=O)c2sc3nc4n(c(=O)c3c2C)CCC4)CC1 the results were FMDV antiviral inactive and Sm TGR inh inactive.
For CCc1nnc(NC(=O)C2CCCCC2)s1 the results were Shiga inhibitor inactive, FMDV antiviral inactive, Cycloheximide cs 39 and Sm TGR inh inactive.
`O=C(COc1ccccc1Cl)N1CCc2ccccc21` gave Shiga inhibitor 101, FMDV antiviral inactive, Cycloheximide cs 41 and Sm TGR inh inactive.
CN(Cc1ccccc1)S(=O)(=O)c1cc(Br)cc2c1N(C(=O)C1CC1)CC2 was read as FMDV antiviral inactive and Sm TGR inh inactive.
Screening Cc1cccc(-n2c(C)c(-c3ccccc3)[nH]c2=S)c1 returned Shiga inhibitor inactive, FMDV antiviral inactive, Cycloheximide cs inactive and Sm TGR inh inactive.
For Cc1cccc(NC(=S)NNC(=O)c2ccc(O)cc2O)c1C the results were Shiga inhibitor 35, FMDV antiviral inactive, Cycloheximide cs 20 and Sm TGR inh inactive.
For Clc1ccccc1CSc1ncn(-c2ccccc2)n1 the results were Shiga inhibitor 70, FMDV antiviral inactive, Cycloheximide cs 42 and Sm TGR inh inactive.
COC(=O)c1cc(CNC(=O)c2ccncc2)cc(NC(=O)c2ccccc2Cl)c1 was read as FMDV antiviral inactive.
